Laboratory results reported in PubChem BioAssay AID1578 (Sanford-Burnham Center for Chemical Genomics, 2009).
In all, about 290,000 compounds went through this assay and about 3,000 (1%) were called active. Cut-off read from the data, not from the text of the source: active = inhibition mostly above about 36% (no sharp cut-off); inactive = mostly below about 34%. The full list was thinned out, with actives kept by preference.

Assay: NOD1 signaling inhibitors, primary screen, cell-based, luminescence, uHTS (AID 1578);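 note: HEK-293T reporter cells stimulated with the NOD1 agonist gamma-tri-DAP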
Conditions: NOD1-driven NF-kB luciferase reporter cells, at 4 µM, hits give high values
With `CCCCNC1=CC(=O)C(=O)c2ccccc21` the inhibition was -7.1% (inactive).
For `CCC(C)C(=O)Nc1cc(C(=O)OC)ccc1C(=O)OC` (configuration not stated), the inhibition was -11.8% (inactive).
For `CC(=O)Nc1ccc(C2=NNC(=Nc3cccc(S(=O)(=O)N(C)C)c3)SC2)cc1`, the inhibition was -32.6% (inactive).
For `CCSc1nnc(NC(=O)C2CCCCC2)s1`, the inhibition was -31.5% (inactive).
With `Cc1ccc(Cn2nnc3c(=O)n(Cc4cccc(C)c4)cnc32)cc1` the inhibition was 3.6% (inactive).
With `C=CCn1c(NC(=O)c2ccccc2Cl)c(C#N)c2nc3ccccc3nc21` the inhibition was 28.8% (inactive).
With `C=CCN1C(=O)C(CC(=O)O)SC1=Nc1ccc(N=Nc2ccccc2)cc1` (configuration not stated) the inhibition was -20.5% (inactive).
With `COc1ccc(CCn2c(C)cc(C(=O)CCl)c2C)cc1OC` the inhibition was 59.7% (active).
With `CCNC1=C(Cl)C(=O)c2ccccc2C1=O` the inhibition was 4.8% (inactive).
With `CCOC(=O)C1=C(C)N=c2s/c(=C\c3ccc(O)c([N+](=O)[O-])c3)c(=O)n2C1c1ccccc1OC` (configuration not stated) the inhibition was 8.4% (inactive).
For `COc1cc(C2c3[nH]c4ccccc4c3C[C@@H]3C(=O)N(Cc4ccco4)CC(=O)N23)cc(OC)c1OC` (some centres not stated), the inhibition was -4.3% (inactive).
In the case of `Cc1cc2oc(=O)sc2cc1NS(=O)(=O)c1cccc2cccnc12`, the inhibition is reported as -17.4% (inactive).
With `Cc1nc(Cl)c(C(=O)NCc2ccccc2)c(C)c1Cl` the inhibition was -37.4% (inactive).
In the case of `COc1ncnc2c1oc1nc(C(C)C)c3c(c12)CC(C)(C)OC3`, the inhibition is reported as -12.3% (inactive).
With `Cc1cc(C(C)(C)C)ccc1OCCCCN1CCCC1` the inhibition was -74.5% (inactive).
For `CCOCc1c(C(=O)NC2=Nc3ccccc3NC(CC)=C2C(=O)OCC)oc2ccccc12`, the inhibition was 4.5% (inactive).
In the case of `O=C(COc1ccccc1)Nc1ccccc1NS(=O)(=O)c1cccs1`, the inhibition is reported as 15.4% (inactive).
In the case of `COc1ccc(Oc2cnc3ccccc3n2)cc1`, the inhibition is reported as 60.3% (active).
In the case of `CN(Cc1c(C(=O)N(C)Cc2ccccc2)nc2ccccn12)CC1Cc2ccccc2O1` (configuration not stated), the inhibition is reported as 64.7% (active).
With `Cc1ccc(NC(=O)CCn2cccc2)cc1` the inhibition was 3.6% (inactive).
For `CCc1nnc(NC(=O)c2ccc(S(=O)(=O)N3CCc4ccccc4C3)cc2)s1`, the inhibition was -1.9% (inactive).
In the case of `Cc1c(Cl)c([N+](=O)[O-])nn1CCCC(=O)Nc1cccc(O)c1`, the inhibition is reported as -0.3% (inactive).
With `CC(=O)Nc1ccc(NC(=O)[C@@H](NC(=O)N2C[C@H]3C[C@@H](C2)c2cccc(=O)n2C3)C(C)C)cc1` the inhibition was -3.2% (inactive).
In the case of `COc1ccc(/C=C2\N=C(SC)N(c3ccccc3OC)C2=O)cc1`, the inhibition is reported as 53.5% (active).
With `O=C(NC(=O)c1cccc(Cl)c1)OC[C@@H]1CCCN2CCCCC12` (some centres not stated) the inhibition was 14.2% (inactive).
For `Cc1cccc(OCCOC(=O)C2CCN(S(=O)(=O)c3ccc(C)c(C)c3)CC2)c1`, the inhibition was -9.6% (inactive).
In the case of `COc1ccc(NC(=O)CN(C)C(=O)c2ccc3c(c2)S(=O)(=O)N=C2CCCCCN23)cc1`, the inhibition is reported as -22% (inactive).
For `O=C(CCc1ccccc1)NC(NC(=S)Nc1ccc(Cl)cc1)C(Cl)(Cl)Cl` (configuration not stated), the inhibition was 19.9% (inactive).
With `COc1ccc(C(=O)NCCN2C(=O)S/C(=C\c3cccnc3)C2=O)cc1[N+](=O)[O-]` the inhibition was 1.6% (inactive).
With `Nc1nonc1C(=O)N/N=C/c1ccc(Br)o1` the inhibition was -6% (inactive).
For `O=C(Nc1cccc(F)c1)N1CCC(n2c(=O)[nH]c3ccccc32)CC1`, the inhibition was -2.7% (inactive).
With `CC(C)NC(=O)CN(Cc1ccc2c(c1)OCO2)C(=O)CCC(=O)Nc1ccccn1` the inhibition was -22.2% (inactive).
For `CCOc1ccc(NC(=O)c2cc(=O)[nH]c3ccccc23)cc1`, the inhibition was -21.6% (inactive).
With `CC(=O)c1c(O)c2ccccc2n(C(C)C)c1=O` the inhibition was 12% (inactive).
With `O=C(CSCC(=O)NC1CC1)Nc1ccc2ccccc2c1` the inhibition was -5.8% (inactive).
With `Cc1cccc(-n2ncc3c(N(C)C4CCCCC4)ncnc32)c1` the inhibition was 27.6% (inactive).
With `CCOC(=O)Cc1nnc(NC(=O)CSc2nnc3c(n2)[nH]c2ccccc23)s1` the inhibition was 19% (inactive).
For `O=[N+]([O-])c1ccc(Sc2n[nH]c(-c3ccncc3)n2)nc1`, the inhibition was -10.2% (inactive).
For `Cc1ccc2c(c1)N(S(=O)(=O)c1cc(-c3onc(C)c3C)ccc1C)CCO2`, the inhibition was 29.7% (inactive).
With `CN(C)C(CNc1ncnc2sccc12)c1ccccc1` (configuration not stated) the inhibition was 4% (inactive).
In the case of `O=C(NC1CCCC1)c1cc(COc2ccc3ncccc3c2)on1`, the inhibition is reported as 26.8% (inactive).
For `CCCCOc1ccc(-c2[nH]ncc2C=O)cc1`, the inhibition was -46% (inactive).
For `O=C(CSc1nnc(Cn2c(=O)sc3ccccc32)n1CCc1ccccc1)N1CCOCC1`, the inhibition was -11.3% (inactive).
For `CCC1Oc2ccc(C)cc2N(CC(=O)N(Cc2cccnc2)Cc2cccc(F)c2)C1=O` (configuration not stated), the inhibition was 34.6% (active).
In the case of `COc1cc(/C=C(\C#N)C(N)=O)ccc1OS(=O)(=O)c1ccc(C)cc1`, the inhibition is reported as 14.7% (inactive).
For `COc1ccc(OCc2nnc(SCC(=O)NC3CCCCC3)o2)cc1`, the inhibition was -22.6% (inactive).
With `Cc1ccc(Nc2nc(-c3cccs3)cs2)nc1` the inhibition was 46% (active).
For `CSc1ccc(/C=N/Nc2ccc(Cl)c(C(=O)O)c2)cc1`, the inhibition was -22.8% (inactive).
In the case of `CCOC(=O)CNC(=O)CSc1nnc(NC(=O)c2ccc(C)cc2)s1`, the inhibition is reported as 44.8% (active).
With `N/C(=N\OC(=O)c1cc(Br)ccc1Cl)c1ccccn1` the inhibition was -19.5% (inactive).
With `O=C(CN1CCN(S(=O)(=O)N2CCCCCC2)CC1)Nc1ccc(Br)cc1` the inhibition was -32.9% (inactive).
In the case of `CCOC(=O)CC1C(=O)NCCN1c1nc2c(C)cccn2c(=O)c1/C=C1\SC(=S)N(C(C)CC)C1=O` (configuration not stated), the inhibition is reported as 35.4% (active).
With `COc1ccc(Nc2nccc(-c3cccc(N)c3)n2)cc1` the inhibition was 6.7% (inactive).
In the case of `O=C(Nc1ccc([N+](=O)[O-])cc1)c1nc[nH]c1C(=O)NC1CCCCC1`, the inhibition is reported as 80.7% (active).
With `CC1CCN(c2nc(-c3ccccc3)c(C#N)c(=O)[nH]2)CC1` the inhibition was 34.5% (inactive).
With `CCN1CCN(Cc2ccc(NC(=O)c3cc(NC(=O)C(=O)c4c[nH]c5ccccc45)cc(OC)c3)cc2C(F)(F)F)CC1` the inhibition was -3.5% (inactive).
With `CN(C)CCCC(=O)c1ccc2c(c1)OCO2` the inhibition was -10.8% (inactive).
For `Cc1cc(C)c(C(CC(=O)c2cccs2)C(C#N)C#N)c(C)c1` (configuration not stated), the inhibition was 26.3% (inactive).
For `COC(=O)c1ccccc1NC(=O)CSc1n[nH]c(-c2ccco2)n1`, the inhibition was -8.4% (inactive).
In the case of `CCC(C)c1ccc(OCC(=O)NNC(=O)C2CCCCC2)cc1` (configuration not stated), the inhibition is reported as -4.3% (inactive).
For `O=C(O)c1ccc(S(=O)(=O)N2CCC(Cc3ccccc3)CC2)cc1`, the inhibition was 2.5% (inactive).
For `NS(=O)(=O)c1cccc(NC(=O)COC(=O)CCSc2ccccc2)c1`, the inhibition was -26.8% (inactive).
For `COc1cc(C(=O)NS(=O)(=O)c2ccccc2C)ccc1Cc1cn(C)c2ccc(NC(=O)OC3CCCC3)cc12`, the inhibition was 39.2% (active).
With `COc1ccc(CNC(=O)CC(C)CC2=NS(=O)(=O)c3ccccc3N2)cc1` (configuration not stated) the inhibition was -5.1% (inactive).
With `CC(=O)c1cc2c(cc1NC(=O)CCCC(=O)O)OCO2` the inhibition was -9.2% (inactive).
In the case of `O=C(O)CCCCCCC1C(=O)NC(=O)N1CCC(O)C1CCCCC1` (configuration not stated), the inhibition is reported as 75.2% (active).
In the case of `COc1ccc(S(=O)(=O)Nc2cc(Sc3ncn[nH]3)c(O)c3ccccc23)cc1`, the inhibition is reported as 93.1% (active).
In the case of `O=C(CSc1cn[nH]n1)Nc1ccccc1C(F)(F)F`, the inhibition is reported as -20.2% (inactive).
For `COc1ccc(NC(=S)NCCc2c[nH]c3ccccc23)c(OC)c1`, the inhibition was 17.2% (inactive).
For `CCSc1nc2ccccc2n1CC(=O)N1CCCCC1`, the inhibition was 14.8% (inactive).
For `COC(=O)/C=C/c1ccc(-n2ccnc2)cc1`, the inhibition was -9.9% (inactive).
In the case of `Cc1ccc(C)c(OCC(=O)Nc2ccc(S(=O)(=O)Nc3ncccn3)cc2)c1`, the inhibition is reported as -12.1% (inactive).
In the case of `O=S(=O)(Nc1nc2ccccc2nc1Nc1ccc2c(c1)OCO2)c1ccccc1`, the inhibition is reported as 57.6% (inactive).
In the case of `COc1ccccc1C(=O)Nc1ccccc1C(=O)NCc1ccco1`, the inhibition is reported as 25.7% (inactive).
In the case of `COc1ccc(NC(=O)[C@@H]2[C@@H]3C(=O)N(C4CCCCC4)C(=O)[C@@H]3C3c4ccccc4C=CN32)cc1` (some centres not stated), the inhibition is reported as -4.8% (inactive).
In the case of `O=C(Nc1ccc(F)cc1)N(Cc1cccs1)Cc1cc2cc3c(cc2[nH]c1=O)OCO3`, the inhibition is reported as -9.6% (inactive).
In the case of `CC1=CS/C(=C(/C#N)C(=O)NCc2ccco2)N1c1ccccc1`, the inhibition is reported as 4% (inactive).
For `CCN(CC)C(=O)Oc1ccc2ccccc2c1Cl`, the inhibition was -86.7% (inactive).
With `O=CNCCc1nc2ccccc2n1CCc1ccccc1` the inhibition was 15% (inactive).
With `O=C(CC1C(=O)NCCN1Cc1ccc(-c2ccccc2)cc1)NCCCn1ccnc1` (configuration not stated) the inhibition was -4.4% (inactive).
With `Cc1ccc(Nc2nc(CSc3nnc(-c4cccnc4)n3-c3ccccc3F)cs2)cc1` the inhibition was 18.9% (inactive).
For `N#CC(C#N)=C1C=CC=CN1/C(=C\c1ccco1)C(=O)c1ccc(Cl)cc1`, the inhibition was 104% (active).
With `Cc1cc(NC(=O)CSc2cn(CCNC(=O)c3ccc(Cl)cc3)c3ccccc23)no1` the inhibition was 75.9% (active).
With `NC(=O)c1ccc(-c2ncc(-c3ccccc3)o2)cc1` the inhibition was 14.6% (inactive).
For `O=C(CCl)N1CCN2C(=O)c3ccccc3C12c1ccc(Cl)cc1` (configuration not stated), the inhibition was 87.1% (active).
In the case of `Fc1ccccc1/C=C1\CCCC2=C1Nc1ncnn1C2c1ccccc1F` (configuration not stated), the inhibition is reported as 91% (active).
For `COc1cccc(/C=N/Nc2nc(N3CCCC3)nc(N3CCCC3)n2)c1O`, the inhibition was 29.2% (inactive).
With `CCOC(=O)Cc1ccc(NC(=O)c2ccccc2Br)cc1` the inhibition was -20.3% (inactive).
With `N#Cc1cc2c(nc1SCc1cccnc1)CCCC2` the inhibition was -35.1% (inactive).
In the case of `O=C(c1cc(COc2ccc3ncccc3c2)on1)N1CCCC1`, the inhibition is reported as 19.1% (inactive).
In the case of `COc1ccc(/C=N/NC(=O)c2cc(C(C)(C)C)[nH]n2)cc1COc1ccc(F)cc1F`, the inhibition is reported as 44.1% (active).
In the case of `c1coc(-c2nc(-c3ccncc3)no2)c1`, the inhibition is reported as -24.6% (inactive).
